# Rows were chosen to be rich in hits. Some 22% of all compounds tested hit in one or more screens of this group.
# LmPK inh = blocks Leishmania mexicana pyruvate kinase activity | Q27686 | purified LmPK, Kinase-Glo ATP luminescence, 1 h | Potency, µM (highest dose often 57.5 µM), for inactives: at the top dose activity change, negative = inhibition, actives largely listed as inhibitors | 290,000 compounds, 0.37% hits | AID 1721; further: potency means the concentration at half of the fitted maximal effect; on the % scale 0 is the no-effect control and ±100 the full control effect
# Target sequence (Q27686 whole entry, looked up): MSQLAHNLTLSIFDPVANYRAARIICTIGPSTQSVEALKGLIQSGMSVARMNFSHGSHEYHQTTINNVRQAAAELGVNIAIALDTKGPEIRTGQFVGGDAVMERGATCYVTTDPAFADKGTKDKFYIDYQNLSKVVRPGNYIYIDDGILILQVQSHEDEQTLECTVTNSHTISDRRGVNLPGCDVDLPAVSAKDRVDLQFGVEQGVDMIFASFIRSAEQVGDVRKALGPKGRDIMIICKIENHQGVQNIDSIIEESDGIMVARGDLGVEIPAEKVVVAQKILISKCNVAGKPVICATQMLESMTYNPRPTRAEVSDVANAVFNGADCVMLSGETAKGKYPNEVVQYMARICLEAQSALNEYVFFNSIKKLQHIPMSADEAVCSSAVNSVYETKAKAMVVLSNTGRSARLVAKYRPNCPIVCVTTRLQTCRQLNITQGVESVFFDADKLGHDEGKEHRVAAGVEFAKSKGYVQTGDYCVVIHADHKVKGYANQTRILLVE
#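 In 50 mM imidazole pH 7.2 with 7 mM MgCl2, LmPK (0.1 nM) turned over PEP (0.5 mM) and ADP (0.1 mM) for 1 h at room temperature. Luciferase read-out of ATP.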
# Shiga toxin inh = inhibitors of Shiga toxin in Vero cells; Vero cells, Shiga toxin protein synthesis inhibition reporter; inhibition, % at 38.7 µM; 290,000 compounds, 9.2% hits; AID 2315; in the data active means inhibition mostly above about 28%, no sharp cut-off; inactive means mostly below about 43%; further: 0% is about no effect
# CHX counter = counter-screen hit for Shiga toxin inhibitors, cycloheximide. cell reporter, cycloheximide protein synthesis inhibition counterscreen. max response, %. 300,000 compounds, 12% hits. AID 2314; in the data active means max response mostly above about 13%, no sharp cut-off; inactive means mostly below about 14%; further: read at 38.3 µM for the half of the compounds with a filed dose; 0% is about no effect
# Pf growth 96h = inhibits malaria parasite growth, 96 h; Potency, µM (highest dose often 28.7 µM), without a hit: at the top dose activity change, negative = inhibition, hits mostly inhibitors; 320,000 compounds, 6.9% hits; P. falciparum luciferase reporter growth, 96 h; AID 504834; further: potency means the concentration at half of the fitted maximal effect; on the % scale 0 is the no-effect control and ±100 the full control effect
#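 96 h incubation, 37 C, 5% CO2, of luciferase-reporter P. falciparum-infected RBCs (2% hematocrit, 0.05% parasitemia final) with test compounds; endpoint luminescence.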
# Pf growth 48h = inhibits P. falciparum growth in the first generation, 48 h; P. falciparum luciferase growth in erythrocytes, 48 h; Potency, µM (titrated, usually from 28.7 µM), for inactives: at the top dose activity change, negative = inhibition, usual class: inhibitors; 310,000 compounds, 5.9% hits; further: potency means the concentration at half of the fitted maximal effect; on the % scale 0 is the no-effect control and ±100 the full control effect
#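 Erythrocytes infected with P. falciparum carrying an integrated firefly luciferase reporter (2% hematocrit, 0.1% parasitemia final) were exposed to compounds in RPMI 1640 with 0.5% Albumax at 37 C, 5% CO2. Growth inhibition was scored as reduced luminescence.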
# * marks the source's active call; other numbers are inactive results; i = inactive; ? = inconclusive; / = not tested or not shown; [ ] = another dose, or the depositor's remark. Unless noted, the call rests on the fitted dose curve; in most records, active means well fitted inhibition curve with a large enough effect; inconclusive means small, poorly fitted or top-dose-only effect, or another doubt; inactive means no such curve, though single readings can be large or run the other way.
SMILES,LmPK inh,Shiga toxin inh,CHX counter,Pf growth 96h,Pf growth 48h
Cc1cccc(NC(=O)Nc2cccc(F)c2)n1,0%,79*,52*,-24%,62%
CC(C)NC(=O)C(C)Oc1ccc(S(=O)(=O)NCc2ccc3c(c2)OCO3)cc1 (stereo not drawn),-2%,/,-2,38%,?
CC1CCN(c2ccc(C=O)o2)CC1,-2%,27,10,0.23µM*,-26%
COc1ccc(CN(CC(=O)NCc2ccccc2)C(=O)CCC(=O)Nc2cc(C)ccn2)cc1,-7%,22,-5,37%,6%
COc1ccc(NC(=O)C2C3C=CC(O3)C2C(=O)NCc2cccnc2)cc1 (stereo not drawn),0%,-13,-3,10µM*,25%
Cc1cccc(NC(=O)C2CC(O)CN2C(=O)Oc2ccccc2)c1 (stereo not drawn),0%,8,-4,?,10%
O=C(Cn1nc(C(F)(F)F)c2c1CCC2)Nc1ccccc1C(F)(F)F,3%,-2,2,i,-24%
Cc1ccc(OCCNC(=O)c2ccc(COc3ccccc3)o2)cc1,/,/,/,-2%,-6%
Cc1cc(C)cc(NC(=O)[C@H](NC(=O)[C@@H]2Cc3ccccc3CN2)c2ccccc2)c1,3%,13,8,?,?
O=C(/C=C/c1cccc(O)c1)c1cccnc1,-6%,19,11,-18%,6%
CCCN1CCN(CCCNC(=O)Cn2nc(C)n3c(cc4cc(OC)ccc43)c2=O)CC1,1%,19,1,31%,15%
Cc1ccc(NC(=O)Nc2cnccn2)cc1,1%,72*,63*,-24%,42%
Cc1ccc(C(=O)NCCCNC(=O)COc2ccc(C)c(C)c2)cn1,0%,12,-2,9%,-17%
N#Cc1c(N)c(C#N)c(-c2ccc3c(c2)OCO3)c2c1CCCC2,1%,11,-1,?,?
Cc1ccc(/C=C/C(=O)c2ccccc2O)cc1,-24%,88*,40*,24%,52%
CCOc1ccc(C(C)NC(=O)c2ccccc2OCc2c(C)noc2C)cc1OCC (stereo not drawn),0%,16,-2,6.6µM*,?
Cc1ccc(/C=C/C(=O)Nn2cnnc2)cc1,-22%,9,-2,8%,/
COc1ccc(C)cc1S(=O)(=O)N1CCN(C(=O)c2ncoc2-c2ccccc2F)CC1,7%,2,0,69%,13%
CCC(C)N1CC(O)=C(c2nc3ccccc3[nH]2)C1=N (stereo not drawn),-1%,84*,19,/,78%
CCc1nnc(NC(=O)CSc2nc3c(C)cccc3[nH]2)s1,0%,-5,1,2%,-12%
CCN(CC)S(=O)(=O)c1cccc(C(=O)N/N=C/c2cc(OC)c(O)c(OC)c2)c1,1%,-4,6,i,-2%
CN(C(=O)CSc1nnc(-c2cccnc2)o1)C1CCCCC1,/,/,/,-32%,-3%
Cc1ccc(NC(=O)c2cc(N3C(=O)C4CCCCC4C3=O)ccc2N2CCOCC2)cc1 (stereo not drawn),8%,-1,-1,32%,-15%
O=C(CCn1c(=O)oc2ccccc21)Nc1ccccc1,3%,13,-7,-14%,24%
O=C(NCc1ccccc1)c1cccc(COc2cc(Cl)ccc2Cl)c1,9%,118*,41*,?,18%
SMILES,LmPK inh,Shiga toxin inh,CHX counter,Pf growth 96h,Pf growth 48h
Cc1ccc(OCC(O)CN2CCOCC2)c(C)c1 (stereo not drawn),0%,/,31*,?,18%
CC1(C)Cc2c(cnn2-c2ccc(F)cc2)C(NC(=O)CN2CCCC2=O)C1 (stereo not drawn),-3%,15,16,36%,?
CCOC(=O)CNC(=O)c1cc(-c2ccc3c(c2)OCCO3)oc1C,2%,63*,44*,-86%,2%
Cc1cc(CNC(=O)c2ccc3nc(Cc4ccccc4F)oc3c2)nn1C,2%,94*,42*,2.1µM*,14%
CCOc1ccccc1C(=O)Nc1nnc(COC)s1,-2%,22,21*,-22%,13%
CCc1ccc(N(C(=O)c2snc(C(N)=O)c2N)C(C(=O)NC2CCCC2)c2ccncc2)cc1 (stereo not drawn),1%,37,13,0%,?
CCOCCCNC(=O)c1ccc(OC2CCN(C(C)=O)CC2)c(OC)c1,0%,4,-2,21%,?
COc1ccc(CN2CCc3c([nH]c4ccccc34)C2)c(OC)c1C,-6%,-6,-3,?,?
CCN(CC)C(=O)C1CCCN(Cc2cccc(F)c2)C1 (stereo not drawn),3%,-10,-4,-11%,/
CCO/N=C(\C)c1c(O)c2ccccc2n(C)c1=O,0%,-8,-1,12%,-16%
O=C(NCc1cccnc1)C1CC(c2ccccc2Cl)=NO1 (stereo not drawn),4%,45,2,-20%,2%
Cc1cc(Nc2ncc(Cl)cc2Cl)n[nH]1,1%,74,15*,/,28%
O=C(COC(=O)/C=C/c1ccc(S(=O)(=O)N2CCc3ccccc32)cc1)NC1CCS(=O)(=O)C1 (stereo not drawn),0%,-11,5,?,?
CN1CC(=O)NC1=NC(=O)c1ccc(Cl)c(S(=O)(=O)N2CCCCCC2)c1,2%,-21,-3,8.3µM*,?
O=[N+]([O-])c1cc2cccnc2c2ncccc12,-5%,18,-1,9.3µM*,4.7µM*
c1ccc(Cc2nn3c(C4COc5ccccc5O4)nnc3s2)cc1 (stereo not drawn),1%,72*,33*,/,-8%
CCN(CC)C(=O)CCSc1nnc(-c2ccco2)o1,6%,37,30*,?,123%
Cc1cccc(NC(=O)c2ccc3ccccc3n2)c1C,-14%,186*,23*,14%,9%
CC(OC(=O)C1CCN(c2ccc(C(F)(F)F)cn2)CC1)C(=O)c1ccccc1 (stereo not drawn),/,/,/,10%,-6%
CCc1ccc(S(=O)(=O)/N=C2\C=C(NS(=O)(=O)c3ccccc3)C(=O)c3ccccc32)cc1,-1%,44*,30*,-10%,30%
O=C(Oc1c(CN2CCOCC2)cc(Cl)c2cccnc12)c1ccccc1Cl,9%,-3,8,1.3µM*,?
O=C(CCn1c(=O)oc2ccccc21)Nc1ccc2c(c1)OCCO2,4%,80*,71*,-8%,34%
O=C(OCC(=O)N1CCN(C(=O)c2ccco2)CC1)c1cncc(Br)c1,/,/,/,-19%,12%
Cc1ccc(/C=C/C(=O)NCc2ccc(S(N)(=O)=O)cc2)o1,-2%,-5,-4,?,-8%
COc1cccc(C(=O)NCCSc2ccc(C)cc2)c1,2%,19,21*,?,-14%
Cc1ccnc(NCc2ccc(Br)cc2)c1,-2%,35*,38*,0%,33%
Cc1ccc(/C=N/NC(=O)CSc2nc3ccccc3c(=O)n2-c2ccccc2C)s1,8%,-11,-3,12µM*,-30%
Cc1ccc2c(c1)N(Cc1cccc(C#N)c1)C=NS2(=O)=O,-2%,-4,-1,28%,-7%
CCN(CC)S(=O)(=O)c1ccc(C(C)NC(=O)Cc2c[nH]c3ccccc23)cc1 (stereo not drawn),1%,-5,1,?,?
